# Bioassay records as filed in PubChem BioAssay.
# Nrf2 activator: qHTS of Nrf2 Activators; AREc32 ARE-luciferase reporter (MCF7-derived line), luminescence, 24 h; Potency, µM (series often up to 46.1 µM), inactives show top-dose activation, most hits filed as activators; hit rate 0.31% among 410,000; note: potency is the fitted concentration of half-maximal effect; % of control where 0% means no effect; nearly all actives have a fitted effect of over 65% in size
#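 ARE activation measured as luciferase luminescence (Steady-Glo, 30 min RT) in AREc32_Fluc cells after 24 hr compound exposure at 37 deg C, 5% CO2; cells seeded overnight at 1000/well in OPTI-MEM, 5% FBS.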
# BRCA1 expr act: qHTS Assay to Identify Small Molecule Activators of BRCA1 Expression; MCF7-BRCA1-FFLuc reporter, luminescence, 48 h; response scale: scaled: vehicle 0%, 10 µM genistein 100%; Potency, µM (titrated, usually from 46.1 µM), inactives show at the highest dose activation, most hits filed as activators; hit rate 1.1% among 380,000; AID 624202, 2012; note: potency is the fitted concentration of half-maximal effect; nearly all actives have a fitted effect of over 80% in size
#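 Quantitative HTS in MCF7 cells stably reporting BRCA1 expression via firefly luciferase. Compound treatment lasts 48 h at 37 °C in phenol-red free MEM. Activation is expressed relative to genistein at 10 microM and DMSO.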
# IL-2 act: qHTS of IL-2 Activators; IL-2 activation reporter assay, cell-based qHTS; stimulated with anti-CD3/CD4/CD28 beads; in transgenic mouse T cells; activation, % (series mostly up to about 46 µM); hit rate 0.065% among 360,000; AID 652025, 2013; in the data active = activation above about 50%; inconclusive = mostly about 30% to 49%; note: 0% is about no effect
#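 Unstimulated transgenic mouse T cells; 60-min compound exposure; bead-based TCR/CD4/CD28 stimulation; 18 h culture, 37 degrees C; dual fluorescence (EGFP, DsRed) plate cytometry.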
# ELG1 repair inh: qHTS screen for small molecules that inhibit ELG1-dependent DNA repair in human embryonic kidney (HEK293T) cells expressing luciferase-tagged ELG1. Potency, µM (series often up to 46.1 µM), without a hit: at the top dose activity change, negative = inhibition, most hits filed as inhibitors. hit rate 2.3% among 330,000. HEK293T ELG1-luciferase reporter, luminescence, 16 h; DNA damage induced by 5-fluorouridine; note: potency is the fitted concentration of half-maximal effect; % is set by controls: 0 for no effect and ±100 for the full control effect; nearly all actives have a fitted effect of over 55% in size
#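 Luminescence from the luciferase reporter, measured 30 min after ONE-Glo reagent at room temperature, was the read-out. Beforehand, 2,000 cells per well were exposed for 16 hr at 37 °C to 5-fluorouridine together with compound or vehicle.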
# An asterisk follows results filed as active; ? = inconclusive; . = not tested or not shown; [ ] = another dose, or the depositor's remark. In the library only some 3.1% were active in any assay of this set; here they are far more common. Unless noted, calls come from the whole dose curve; as a rule, active = well fitted curve in the direction sought with a large enough effect; inconclusive = small, poorly fitted or top-dose-only effect, or another doubt; inactive = no such curve, though single readings can be large; an effect the other way counts as inactive or inconclusive.
SMILES,Nrf2 activator,BRCA1 expr act,IL-2 act,ELG1 repair inh
Cc1csc(-c2ccc3cc(Cl)cc(Cl)c3n2)n1,2.5µM*,0%,0,.
O=C(C=Cc1cccs1)c1ccc(Cl)s1,22µM*,2%,-1,.
Cc1cc(C)nc(NC(=NCCc2c[nH]c3ccccc23)NC(=O)Nc2ccccc2)n1,-1%,-60%,-1,15µM*
COc1ccc(C(=S)N2CCC(C(N)=O)CC2)cc1Br,0%,12%,0,5%
COc1ccccc1C(=O)COC(=O)c1cccs1,8.9µM*,-6%,0,?
COC(=O)c1ccc2nc(-c3ccco3)c(Cc3cccc(Cl)c3)n2c1,5.6µM*,0%,2,.
CCCn1c(-c2nonc2N)nc2ccccc21,-1%,7%,1,16µM*
CC(=O)c1cccc(NC(=O)/C=C/c2ccc(S(=O)(=O)N3CCOCC3)cc2)c1,1%,-26%,0,23µM*
O=C(CCc1nc2ccccc2c(=O)[nH]1)NCCN1C(=O)S/C(=C\c2ccc(OC(F)F)cc2)C1=O,4%,-10%,-1,.
Cn1cccc1C(=O)C(=O)Nc1ccccc1C(F)(F)F,0%,3%,-2,?
Cc1ccc(NC(=O)CCc2nnc3n(CC(C)C)c(=O)c4ccccc4n23)cc1C,1%,.,.,.
O=S(=O)(c1ccc(-c2csc(-c3cccnc3)n2)cc1)N1CCCCC1,0%,-51%,-1,23µM*
O=C1CN(C(=O)c2ccc(S(=O)(=O)N3CCCCC3)cc2)C(c2ccc(F)cc2)c2cc(Br)ccc2N1 (stereo unspecified),5%,.,.,.
CC(C)NC(=O)C1CCN(C(=O)c2cc3sccc3n2Cc2ccc(F)cc2)CC1,0%,-81%,-2,18µM*
Cc1cccc2cc(CN(Cc3nnnn3Cc3ccco3)C3CCCC3)c3nnnn3c12,0%,-35%,-3,21µM*
CCOC(=O)c1ccc(NC(=O)C(CC)Sc2nc3ncccc3[nH]2)cc1 (stereo unspecified),5%,.,.,.
Cc1ccc(NC(=O)c2cc(NC(=O)c3ccco3)ccc2N2CCOCC2)cc1Cl,-1%,-12%,0,16µM*
COc1ccc(Nc2nc(N)c3ccccc3n2)c(OC)c1,2%,3.5µM*,-1,?
Cc1ccccc1NC(=O)CCn1nc(-c2ccccc2)c2ccccc2c1=O,4%,.,.,.
Cc1cc(C)nc(NC(=NCCc2c[nH]c3ccccc23)NC(=O)c2ccco2)n1,2%,-80%,-1,12µM*
Cc1cc(/C=N/Nc2nc(N3CCOCC3)nc(N3CCOCC3)n2)c(C)n1-c1ccccc1,5%,-8%,0,7.3µM*
S=C(NCCc1ccccc1)NC1CCC(NC(=S)NCCc2ccccc2)CC1 (stereo unspecified),-1%,1%,1,-12%
Cc1cnc2c(c1SCC(=O)Nc1ccc(F)cc1F)c(=O)n(C)c(=O)n2C,5%,.,.,.
CC(=C/c1ccco1)/C=N/N1CCN(c2ccccc2)CC1,-1%,-4%[1.84 µM],-1,?
Cc1csc(SCc2nnc(-c3ccc(Cl)cc3)o2)n1,3%,7.1µM*,-1,?
SMILES,Nrf2 activator,BRCA1 expr act,IL-2 act,ELG1 repair inh
CC(=O)c1ccccc1C(=O)N1CCCC(CCC(=O)N2CCN(c3ccccn3)CC2)C1 (stereo unspecified),0%,-3%,2,23µM*
COc1ccc(-c2cn(-c3ccccc3)c3[n+]2CCS3)cc1,2%,-73%,-5,?
COc1cc(C2CC(=O)c3c([nH]c(C(=O)OCc4ccc(C)cc4)c3C)C2)cc(OC)c1OC (stereo unspecified),4%,.,.,.
CCC(Sc1ccc(Cl)cc1)C(=O)Nc1nnc(-c2cccc([N+](=O)[O-])c2)s1 (stereo unspecified),13µM*,-30%,0,?
CCOC(=O)N1CCN(C(=O)c2ccc(Cn3c(=S)[nH]c4cc5c(cc4c3=O)OCO5)cc2)CC1,0%,-71%,1,23µM*
O=C(COc1ccc(Br)cc1CO)Nc1ccc(S(=O)(=O)N2CCCCC2)cc1,0%,-14%,-1,18µM*
CN(C(=O)CSc1nnc(COc2ccccc2)o1)c1ccccc1,0%,.,.,.
Cc1ccc(N2C(=O)[C@@H]3CSC(c4ccc(Cl)cc4)N3C2=O)cc1 (stereo partly specified),0%,6%,.,.
CCCCc1c(Cc2cccc(F)c2)ncn1CCc1ccccc1OC,0%,-30%,-1,.
O=c1c([N+](=O)[O-])c(N2CCOCC2)c2ccccc2n1Cc1ccccc1,0%,15%,-2,-5%
Cn1c(SCc2ccccc2F)nnc1-c1ccccn1,4%,11µM*,0,?
